Results reported in the OligoGym collection.

What follows are sequences tested against RHOH (assay: pooled miR-30 sensor sort-seq; sequence = guide strand). Conditions: shRNA.
Note: reference of the scale not given here.

Sequence | sensor-assay potency score (higher = more potent)
TTGTAGAGTGTAGTTAGTGAAA | -1.62
TTCAGGAATGAGTTATGGTTGG | -0.949
TAGGCCTCCGGGAAGGTCTCGG | -0.658
AACACCTGCTGTACTCCCCGAT | -0.621
AAGCGCACCAACAGAGAGGTTT | -0.535
AAACACCTGCTGTACTCCCCGA | -0.993
TTCTGAAGGCGTCATTGCCGGC | -1.35
TCCGGGAAGGTCTCGGAGGTGA | -1.75
TACACTGTGGGCTTGTAGGCCT | -0.53
AAGGTCTCGGAGGTGAAGCGCA | -0.81
AATTTCACCAATCCACTTGTTC | -0.62
TGTGTTCTCGTACACTGTGGGC | -1.21
TTCTCGTACACTGTGGGCTTGT | -0.506
TAGCACATCAGCACCACGTCTG | 0.265
TTCCATGGCATTGACGCAGGAG | 0.27
TAATTTCACCAATCCACTTGTT | 0.134

What follows are sequences tested against RHOJ in the same assay as above. Conditions: shRNA.

Sequence | sensor-assay potency score (higher = more potent)
TCAACATCTTCTTCTCGTCGTT | 0.0564
TTCTCTTTCATATACAGCAAAC | -1.56
TAGCACTGTGCTCCGATCGCTT | -0.602
ATAGTGGTCAAACACAGTGGGC | -0.911
TTGGCTGCCATTCTCATCCCTG | -0.433
AACATCTTCTTCTCGTCGTTGC | 0.438
TTCAACATCTTCTTCTCGTCGT | 0.937
TTCTGAGTCAGAGCTGAACATT | -1.66
TTTCTCTTTCATATACAGCAAA | -0.918
TTGACTTTGTTTTTGATGCGAT | -0.0639
TTTGAGACCTTTCTGAGTCAGA | -0.62
TTCTTCTCGTCGTTGCCCCTGC | -0.309

Each sequence was assayed against RIC8A in the same assay as above. Conditions: shRNA.

Sequence | sensor-assay potency score (higher = more potent)
AAGAACTGGACATCGTGGGGGA | 0.415
TTGGGCATCATCAAACGTGAAG | -0.89
TTGTTCCGCAGCATCTCCCCAA | -0.652
TGGGCCTTCAGGAACTTCCTGG | -0.964
TACAACATCCATGTCTGCGGAC | -0.737
AACATCCAGACACTTGAGGGGC | -0.627
TACACTCTCCTTCAGCCTGTGT | -1.16
TTCACTCCCATGAACTCCGTGG | 0.138
TTTCAGCTCCTGAAACAGCTGC | -0.481
TAGTCTCGCACATGGCATCCTG | -1.08
TTCTAGCACAAGAAGACCGTTG | 0.199
TTTGAGGATCTCCATGGCCCGC | -1.76
